HP1b chromo inh = blocks HP1-beta chromodomain binding to methylated histone tails; P83916; AlphaScreen HP1-beta / biotin-H3K9me3 peptide binding; Potency, µM (top dose mostly 114 µM), most hits filed as inhibitors; hit rate 0.56% among 390,000; AID 540317; note: nearly all actives have a fitted effect of over 70% in size
Target sequence (P83916 whole entry, looked up): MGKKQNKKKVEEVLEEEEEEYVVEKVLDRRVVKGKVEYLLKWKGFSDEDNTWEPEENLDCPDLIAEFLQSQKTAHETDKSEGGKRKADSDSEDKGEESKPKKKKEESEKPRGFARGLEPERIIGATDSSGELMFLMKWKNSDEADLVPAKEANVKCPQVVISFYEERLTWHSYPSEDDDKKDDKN
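HP1-beta protein (50 nM final) preincubated 30 min at room temperature with biotinylated H3(1-18)K9me3 peptide (50 nM) in PBS pH 7.4, 0.01% Tween-20, then compound added for 30 min. AlphaScreen streptavidin donor/nickel chelate acceptor beads (10 ug/mL final), 30 min dark, luminescence read.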
JMJD2A Tudor = blocks the human JMJD2A Tudor domain. O75164. AlphaScreen JMJD2A-Tudor / H3K4me3 peptide binding. Potency, µM (series often up to 114 µM), usual class: inhibitors. hit rate 4.4% among 390,000. AID 504339; note: nearly all actives have a fitted effect of over 50% in size
BAZ2B block = blocks human BAZ2B; AID 504333; hit rate 4.4% among 360,000; Potency, µM (titrated, usually from 114 µM), actives largely listed as inhibitors; Q9UIF8; AlphaScreen BAZ2B-H3K14Ac peptide displacement; note: nearly all actives have a fitted effect of over 60% in size
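Protein-peptide AlphaScreen: BAZ2B 50 nM, b-H3K14Ac 50 nM, 1x PBS pH 7.4 + 0.01% Tween-20. Preincubation 30 min RT; cpd 30 min RT (top 110 uM); beads 20 min RT, light-protected.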
12-LOX inh = blocks human arachidonate 12S-lipoxygenase; P18054; purified 12hLO, xylenol orange hydroperoxide absorbance; Potency, µM (series often up to 108 µM), hits mostly inhibitors; hit rate 1.1% among 580,000; AID 1671190
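Hydroperoxide product was detected by ferrous iron/xylenol orange as the 573 to 405 nm absorbance ratio. Arachidonic acid at 40 uM (final) was turned over for 30 min at room temperature by 150 nM human 12hLO, pH 7.0 Hepes buffer, after 15 min compound preincubation.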
Sfp inh = Sfp phosphopantetheinyl transferase inhibition; AID 1490; hit rate 3.5% among 310,000; Q9F4F7; Potency, µM, hits mostly inhibitors; Biochemical Sfp PPTase activity, qHTS;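 note: the enzyme is Sfp with the accession as filed and its product quenches rhodamine fluorescence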
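Step 1, compound plus 15 nM Sfp-PPTase, 15 min, room temperature. Step 2, add rhodamine-CoA (5 uM) and BHQ-2-YbbR (12.5 uM). Step 3, read 525/598 nm fluorescence at 0 and 30 min.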
G9a block = blocks human histone lysine methyltransferase G9a; Q96KQ7; G9a H3K9 monomethylation, AlphaScreen, 2 h; Potency, µM (titrated, usually from 102 µM), hits mostly inhibitors; hit rate 8.8% among 350,000; AID 504332; note: nearly all actives have a fitted effect of over 75% in size
Target sequence (Q96KQ7 913-1193 limits assumed): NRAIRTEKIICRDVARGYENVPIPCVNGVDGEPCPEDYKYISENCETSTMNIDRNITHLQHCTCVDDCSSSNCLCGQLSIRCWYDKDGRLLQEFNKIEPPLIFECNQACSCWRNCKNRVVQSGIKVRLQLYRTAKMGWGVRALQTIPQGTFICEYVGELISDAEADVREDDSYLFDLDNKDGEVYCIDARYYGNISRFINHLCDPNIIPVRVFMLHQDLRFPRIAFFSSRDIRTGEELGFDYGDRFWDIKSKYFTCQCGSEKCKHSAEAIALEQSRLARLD
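Readings reflect AlphaScreen signal from monomethyl-H3K9 antibody detection. HMT at 20 nM; substrate b-H3K9 500 nM; cofactor SAM 20 uM; 2 h RT reaction; compounds tested as titrations in qHTS with 15 min preincubation.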
Large screens that a line does not name were inactive; ! = a repeat was not active. Shown are actives, neighbours in structure and some others; about 8.7% of the full set was active somewhere. Calls come from the whole dose curve; as a rule, active = well fitted curve in the direction sought with a large enough effect; inconclusive = small, poorly fitted or top-dose-only effect, or another doubt; inactive = no such curve, though single readings can be large; an effect the other way counts as inactive or inconclusive.

CC(NC(=O)c1ccco1)C(=O)O (stereo unspecified)	none (no result: Sfp inh)
CC(=O)Oc1ccc(C(=O)[C@H]2[C@H]3C(=O)N(c4cccc5ccccc45)C(=O)[C@H]3[C@@H]3C=CC=NN32)cc1	JMJD2A Tudor inconclusive, BAZ2B block inconclusive, Sfp inh inconclusive, G9a block inconclusive
CN(C)c1oc(-c2ccccc2Cl)nc1S(=O)(=O)c1ccccc1	JMJD2A Tudor inconclusive, BAZ2B block inconclusive, 12-LOX inh inconclusive, G9a block 79µM
CS(=O)(=O)c1nc(-c2ccc(F)cc2)cc(C(F)(F)F)n1	Sfp inh inconclusive, G9a block 45µM
COC(=O)c1ccccc1OCCCN(C)C	HP1b chromo inh inconclusive, JMJD2A Tudor 89µM, BAZ2B block 79µM, Sfp inh inconclusive, G9a block 8.9µM
CCOc1ccccc1C(=O)NCC(=O)N(C)Cc1cccnc1	G9a block 40µM
COCCCNC(=O)C(NC(=O)c1ccccc1)C1CCN(C(=O)c2ccc(Cl)cc2)CC1 (stereo unspecified)	none (no result: HP1b chromo inh, JMJD2A Tudor, BAZ2B block, Sfp inh, G9a block)
COC(=O)[C@H](C)[C@@H]1C[C@@]1(C)[C@@H](NC(=O)OCc1ccccc1)c1ccccc1	none
COc1ccc(C(=O)Nc2nnc(C)s2)cc1	none (no result: Sfp inh)
COCC[C@]1(O)CCN(C(=O)CCc2nc(-c3ccco3)no2)C[C@H]1C	none (no result: HP1b chromo inh, JMJD2A Tudor, BAZ2B block, Sfp inh, G9a block)
CC(C)(C)c1ccc(C(=S)N2CCN(c3ccccc3)CC2)cc1	HP1b chromo inh inconclusive, Sfp inh 50.1µM, G9a block 20µM
c1ccc(NCCc2ccccn2)cc1	none (no result: BAZ2B block, Sfp inh, G9a block)
CC(C)C[C@H](NC(=O)c1ccc2nc(-n3cccc3)sc2c1)C(=O)NCc1ccncc1	none (no result: HP1b chromo inh, JMJD2A Tudor, BAZ2B block, Sfp inh, G9a block)
COc1cc(O)c(C(CC(=O)N2CCCCC2)c2ccc(N(C)C)cc2)c(OC)c1 (stereo unspecified)	JMJD2A Tudor 50µM, BAZ2B block inconclusive, G9a block inconclusive
CNCCCOc1ccc(Cl)cc1C(C)(C)C	HP1b chromo inh inconclusive, JMJD2A Tudor 45µM, BAZ2B block 32µM, 12-LOX inh inconclusive, Sfp inh inconclusive, G9a block 14µM
O=C(NCC1CCCO1)c1onc(CSc2ccccc2F)c1C(=O)O (stereo unspecified)	BAZ2B block 79.4µM
NC(CS(=O)O)C(=O)O (stereo unspecified)	JMJD2A Tudor 35µM (no result: BAZ2B block, Sfp inh, G9a block)
CCN(CC)CC(C)NCc1ccccc1 (stereo unspecified)	none (no result: HP1b chromo inh, JMJD2A Tudor, BAZ2B block, Sfp inh, G9a block)
CCCCN(C)S(=O)(=O)c1ccc(C(=O)N(CCN(C)C)c2nc3ccc(C)cc3s2)cc1	JMJD2A Tudor inconclusive, BAZ2B block inconclusive, G9a block 40µM
Cc1nc2c(C)cccn2c1/C(O)=C1\C(=O)C(=O)N(CCN(C)C)C1c1ccco1 (stereo unspecified)	JMJD2A Tudor 22µM
O=C(CCc1ccsc1)NC1CCSc2ccc(F)cc21 (stereo unspecified)	none (no result: HP1b chromo inh, JMJD2A Tudor, BAZ2B block, Sfp inh, G9a block)
CCCCCc1cc(=O)oc2c(C(CCN3CCCCC3)c3ccc(OC)cc3)c(OC)cc(OC)c12 (stereo unspecified)	JMJD2A Tudor inconclusive, 12-LOX inh inconclusive, Sfp inh inconclusive
COc1ccc([C@@H]2Sc3ccccc3NC(=O)[C@@H]2O)cc1	none (no result: BAZ2B block, Sfp inh, G9a block)
CCCCOC(=O)c1ccc(NC(=S)NC(=O)c2c(Cl)cnn2C)cc1	Sfp inh 79.4µM
CNC(=O)[C@@H]1CN(C(=O)c2sc(C)nc2C)C[C@H]1c1n[nH]c(C)n1	none (no result: HP1b chromo inh, JMJD2A Tudor, BAZ2B block, Sfp inh, G9a block)
CC(C)(C)NCCOCCOc1ccccc1-c1ccccc1	HP1b chromo inh 22µM, JMJD2A Tudor 1.8µM, BAZ2B block 22µM, G9a block 3.5µM
Cc1cc(Cl)cc(Br)c1OCCCNCC(C)O (stereo unspecified)	none
CNC(=O)[C@@H]1CN(C(=O)CCc2nc3ccccc3s2)C[C@H]1c1nc(C)no1	none (no result: HP1b chromo inh, JMJD2A Tudor, BAZ2B block, Sfp inh, G9a block)
CC(C)(C)CC(=O)Nc1cnc(-c2cccc(Cl)c2)nc1	none (no result: HP1b chromo inh, JMJD2A Tudor, BAZ2B block, Sfp inh, G9a block)
CCC(C)NCCCOc1ccc(Cl)cc1C(C)(C)C (stereo unspecified)	HP1b chromo inh inconclusive, JMJD2A Tudor 3.2µM, BAZ2B block 50µM, 12-LOX inh inconclusive, G9a block 13µM
CCOc1ccc(NC(=O)CSc2ncc(-c3ccc(F)cc3)o2)cc1	none (no result: HP1b chromo inh, JMJD2A Tudor, BAZ2B block, Sfp inh, G9a block)
COCCN1CCn2c(nc3cc([N+](=O)[O-])ccc32)C1	G9a block 35.5µM
COC(=O)c1cc(S(=O)(=O)N2CCOCC2)c(Cl)cc1N1CCOCC1	none
COc1ccc(Cl)cc1S(=O)(=O)n1nnc2ccccc21	BAZ2B block inconclusive, G9a block 50µM

Compound activity from PubChem.
